# Target: T1, ZGPAT 120-268 zf-CCCH+TUDOR (domain begin residue: 120, domain end residue: 268), Q8N5A5
# T1 chain: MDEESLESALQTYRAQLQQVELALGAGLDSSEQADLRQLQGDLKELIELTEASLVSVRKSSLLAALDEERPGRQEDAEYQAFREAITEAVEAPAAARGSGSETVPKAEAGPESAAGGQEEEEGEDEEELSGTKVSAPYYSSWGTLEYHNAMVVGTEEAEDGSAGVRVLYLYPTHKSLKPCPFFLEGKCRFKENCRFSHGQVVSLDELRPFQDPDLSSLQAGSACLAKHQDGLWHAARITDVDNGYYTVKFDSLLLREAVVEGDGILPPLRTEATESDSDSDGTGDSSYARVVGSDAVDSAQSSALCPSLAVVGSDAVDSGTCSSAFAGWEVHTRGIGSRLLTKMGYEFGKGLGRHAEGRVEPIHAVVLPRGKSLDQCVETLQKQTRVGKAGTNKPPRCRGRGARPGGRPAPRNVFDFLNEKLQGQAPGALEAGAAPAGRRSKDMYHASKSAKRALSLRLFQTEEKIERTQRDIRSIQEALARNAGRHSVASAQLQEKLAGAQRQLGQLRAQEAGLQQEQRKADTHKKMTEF
# Test: phage ELISA signal ratio (GST-PRM binding over GST background); higher = stronger binding of peptide-phage to the PRM
# Summary of the method: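 Each value is the phage ELISA signal on the glutathione S-transferase (GST)-domain fusion divided by the signal on GST alone. Human peptide recognition domains were expressed in 96-well plates, fused to the C-terminus of GST, and selected against an M13 phage library carrying randomized, cysteine-free, glycine-flanked hexadecapeptides on the gene-8 major coat protein. After five selection rounds, approximately 48 individual clones from rounds 4 and 5 were tested by phage ELISA, and positive clones were sequenced.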
row,Binder,phage ELISA signal ratio
1,DYMSTLFDSIPTHVST,8.28
2,DYMSQLWDHMSVDIYP,5.82
3,SQAMDLNAGWPWDIVM,8.17
